Assay results reported in PubChem BioAssay AID933 (National Center for Advancing Translational Sciences (NCATS), 2007).
Records with an inconclusive call do not appear. Activity calls are given as the source filed them. Calls come from the whole dose curve; as a rule, active = well fitted activation curve with a large enough effect in the signal ratio, with a control signal flat; inconclusive = small, poorly fitted or top-dose-only effect, or a change in a side signal; inactive = flat fitted curve, though single readings scatter; the % refers to the signal ratio.

Molecular target: Thyrotropin receptor (Homo sapiens) (UniProt P16473)
Sequence (P16473 whole entry, looked up): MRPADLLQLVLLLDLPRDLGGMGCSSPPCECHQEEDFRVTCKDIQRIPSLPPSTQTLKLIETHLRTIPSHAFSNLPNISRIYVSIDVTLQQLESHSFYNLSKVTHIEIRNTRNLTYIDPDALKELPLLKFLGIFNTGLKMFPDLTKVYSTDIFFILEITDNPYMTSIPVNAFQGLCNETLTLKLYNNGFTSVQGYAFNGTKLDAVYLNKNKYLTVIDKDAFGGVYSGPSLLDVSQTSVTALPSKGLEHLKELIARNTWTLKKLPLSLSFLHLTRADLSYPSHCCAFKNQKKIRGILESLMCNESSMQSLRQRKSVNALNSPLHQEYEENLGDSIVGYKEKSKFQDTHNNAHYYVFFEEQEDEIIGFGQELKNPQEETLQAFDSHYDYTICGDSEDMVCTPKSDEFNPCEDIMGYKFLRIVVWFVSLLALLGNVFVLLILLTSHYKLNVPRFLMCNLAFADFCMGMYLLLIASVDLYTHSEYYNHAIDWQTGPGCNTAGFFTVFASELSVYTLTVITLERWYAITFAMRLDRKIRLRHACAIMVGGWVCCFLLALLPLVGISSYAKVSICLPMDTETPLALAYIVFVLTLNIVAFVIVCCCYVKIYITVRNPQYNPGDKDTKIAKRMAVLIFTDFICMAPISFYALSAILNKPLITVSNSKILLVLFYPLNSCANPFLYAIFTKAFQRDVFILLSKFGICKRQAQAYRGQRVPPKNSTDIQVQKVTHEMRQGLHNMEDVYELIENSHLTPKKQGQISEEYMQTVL
Test: Secondary Concentration-Response Assay for Agonists of the Thyroid Stimulating Hormone Receptor: HTRF Activity Detection; for activation: % of control where 0% means no effect
Conditions: HEK293-TSHR cells, cAMP HTRF ratio, 30 min; series mostly up to 91.7 µM; activation: at the top concentration
Method in brief: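 cAMP accumulation was detected by antibody-based HTRF, excitation 330 nm, emissions 615 and 660 nm. Compounds acted for 30 min at room temperature on stably TSHR-transfected HEK 293 cells, with phosphodiesterase inhibitor RO 20-1724 (100 uM) in the medium.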
Potency is the fitted concentration of half-maximal effect.

Row | Structure (SMILES) | activation | Potency
1 | COc1ccc(C2Nc3ccccc3C(=O)N2Cc2ccccc2)cc1COc1ccc(C#N)cc1 (stereo not given) | 11.2% (inactive) | 
2 | COC(=O)C1=C(C)NC(C)=C(C(=O)OC)C1c1ccc(OC(=O)c2ccco2)cc1 | 0.436% [at 0.00035 µM] (inactive) | 
3 | CCCS(=O)(=O)N1CCN(C(=O)c2ccc(-c3ccccc3)cc2)CC1 | 0.323% [at 0.00035 µM] (inactive) | 
4 | COc1ccc(C2Nc3ccccc3C(=O)N2Cc2ccco2)cc1CN1C(=O)c2ccccc2C1=O (stereo not given) |  | inactive
5 | COc1ccc(N2C(=O)c3ccccc3NC2c2ccc(OC)c(COc3ccccc3F)c2)cc1 (stereo not given) | 1.29% (inactive) | 
6 | COc1ccc(CN(Cc2ccccc2)C(=O)c2ccccc2O)cc1 | 27% (inactive) | 
7 | CN1C(=O)c2ccccc2N(C)C1c1ccc2c(c1)OCO2 (stereo not given) | 0.767% (inactive) | 
8 | COc1ccc(/C=N/n2cncn2)cc1COc1ccc(NC(C)=O)cc1 | 1.15% (inactive) | 
9 | COc1ccc(N2C(=O)c3ccccc3NC2c2ccc(OC)c(COc3ccccn3)c2)cc1 (stereo not given) |  | inactive
10 | CC(=O)Nc1ccc(OCc2cccc(C3Nc4ccccc4C(=O)N3Cc3ccco3)c2)cc1 (stereo not given) | 6.27% (inactive) | 
11 | CCCN1C(=O)c2ccccc2NC1c1ccc(OC)c(COc2ccc([N+](=O)[O-])cc2)c1 (stereo not given) | 1.07% (inactive) | 
12 | Cc1ccccc1-n1nc(C)c2cc(C(=O)N3CCN(S(=O)(=O)c4ccc(F)cc4)CC3)sc21 | 0.202% [at 0.00035 µM] (inactive) | 
13 | COc1ccc(C2NC(=O)c3ccccc3N2)cc1COc1ccc(NC(C)=O)cc1 (stereo not given) | 21.9% (inactive) | 
14 | COc1ccc(-c2nc3ccccc3c(=O)n2Cc2ccccc2)cc1OCc1ccc(NC(C)=O)cc1 | 2.33% (inactive) | 
15 | CCCN1C(=O)c2ccccc2NC1c1ccc(OC)cc1OC (stereo not given) | 3.69% (inactive) | 
16 | Cc1occc1-c1nnc(SCC(=O)NCc2ccco2)n1CC(C)C | 0.131% [at 0.00035 µM] (inactive) | 
17 | CCOc1cc(C2Nc3ccccc3C(=O)N2Cc2ccco2)ccc1OCc1ccccc1Cl (stereo not given) | 0.379% (inactive) | 
18 | CC(C)Oc1ccccc1C1Nc2ccccc2C(=O)N1c1ccc2c(c1)OCCO2 (stereo not given) | 2.9% (inactive) | 

Row | Structure (SMILES) | activation | Potency
19 | COc1ccc(C2Nc3ccccc3C(=O)N2c2ccc(C)cc2)cc1COc1ccccn1 (stereo not given) | 2% (inactive) | 
20 | CCOC(=O)CCc1c(C)nc2c(c(C)nn2C(C)(C)C)c1C | 0.0158% [at 0.00035 µM] (inactive) | 
21 | COc1ccc(O)c(-c2nc3ccccc3c(=O)n2Cc2ccccc2)c1 | 10.9% (inactive) | 
22 | COc1ccc(C2Nc3ccccc3C(=O)N2Cc2ccccc2)cc1COc1ccccc1OC (stereo not given) | 15.1% (inactive) | 
23 | COc1ccc(C2Nc3ccccc3C(=O)N2Cc2ccccc2)cc1COc1ccccc1F (stereo not given) | 1.32% (inactive) | 
24 | COc1ccc(C2Nc3ccccc3C(=O)N2c2ccc(C)cc2)cc1Cn1nnc2ccccc21 (stereo not given) | 1.53% (inactive) | 
25 | CC1(C)c2ccccc2N2CCC(=O)NC21/C=C/c1ccco1 (stereo not given) | 0.369% [at 0.00035 µM] (inactive) | 
26 | COc1ccc(C2Nc3ccccc3C(=O)N2Cc2ccc(C(F)(F)F)cc2)cc1COc1ccc(NC(C)=O)cc1 (stereo not given) | 21.4% (inactive) | 
27 | O=C1c2ccccc2NC(c2ccc(O)cc2)N1Cc1ccco1 (stereo not given) |  | inactive
28 | COc1ccc(CN2C(=O)N(c3ccccc3)C(=O)C2c2ccccc2)cc1COc1ccc(NC(C)=O)cc1 (stereo not given) | 7.49% (inactive) | 
29 | CC(=O)N1CCCc2cc(S(=O)(=O)N(CC(C)C)CC(C)C)ccc21 | -0.0207% [at 0.00035 µM] (inactive) | 
30 | O=C1c2ccccc2NC(c2c(Cl)cccc2Cl)N1Cc1ccccc1 (stereo not given) | 1.83% (inactive) | 
31 | COc1ccc(-c2nc3ccccc3c(=O)n2Cc2ccco2)cc1COc1ccc(NC(C)=O)cc1 |  | 17.8 µM (active)
32 | Cc1cc(=O)[nH]c(SCCOc2ccc3c(c2)CCC3)n1 | 0.323% [at 0.00035 µM] (inactive) | 
33 | CC1CCN(S(=O)(=O)c2cccc(C(=O)Nc3ccccn3)c2)CC1 | 0.1% [at 0.00035 µM] (inactive) | 
34 | CCOC(=O)c1ccc(NC(=O)c2ccc(CN3CCOCC3)cc2)cc1 | 0.768% [at 0.00035 µM] (inactive) | 
35 | COc1ccc(-c2ccc(-c3noc(C)n3)c(OC)n2)cc1 | -0.214% [at 0.00035 µM] (inactive) | 
